Screening data (PubChem)
HT1080 IDH1KD tx = qHTS for induction of synthetic lethality in tumor cells producing 2HG: qHTS for the HT-1080-IDH1KD cell line | HT-1080 IDH1 knockdown viability, ATP luminescence, 48 h | Potency, µM (doses to about 46.1 µM), actives largely listed as cytotoxic | 360,000 compounds, 2% hits
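After a 2 h attachment period, IDH1KD HT-1080 cells took pin-transferred compound for 48 h at 37 °C; ATP-based luminescence after 10 min room-temperature reagent incubation reported viability.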
HT1080-NT tox = qHTS for induction of synthetic lethality in tumor cells producing 2HG: qHTS for the HT-1080-NT fibrosarcoma cell line | Potency, µM (titrated, usually from 46.1 µM), usual class: cytotoxic | 360,000 compounds, 1.6% hits | AID 686970, 2013 | HT-1080-NT fibrosarcoma viability, CellTiter-Glo ATP luminescence, 48 h;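 note: NT is the 2HG producing partner of a matched IDH1 knockdown line; nearly all actives have a fitted effect of over 55% in size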
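Fibrosarcoma NT cells, 750 per well in 5% FBS RPMI, were exposed to compound for 48 hours. Viability: CellTiter-Glo luminescence.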
12-LOX inh = Primary qHTS assay for inhibitors of human arachidonate 12S-lipoxygenase (ALOX12): Round 2. Polyunsaturated fatty acid lipoxygenase ALOX12 (Homo sapiens), P18054. purified 12hLO, xylenol orange hydroperoxide absorbance. 580,000 compounds, 1.1% hits. Potency, µM (titrated, usually from 108 µM), hits mostly inhibitors
Target sequence (P18054 whole entry, looked up): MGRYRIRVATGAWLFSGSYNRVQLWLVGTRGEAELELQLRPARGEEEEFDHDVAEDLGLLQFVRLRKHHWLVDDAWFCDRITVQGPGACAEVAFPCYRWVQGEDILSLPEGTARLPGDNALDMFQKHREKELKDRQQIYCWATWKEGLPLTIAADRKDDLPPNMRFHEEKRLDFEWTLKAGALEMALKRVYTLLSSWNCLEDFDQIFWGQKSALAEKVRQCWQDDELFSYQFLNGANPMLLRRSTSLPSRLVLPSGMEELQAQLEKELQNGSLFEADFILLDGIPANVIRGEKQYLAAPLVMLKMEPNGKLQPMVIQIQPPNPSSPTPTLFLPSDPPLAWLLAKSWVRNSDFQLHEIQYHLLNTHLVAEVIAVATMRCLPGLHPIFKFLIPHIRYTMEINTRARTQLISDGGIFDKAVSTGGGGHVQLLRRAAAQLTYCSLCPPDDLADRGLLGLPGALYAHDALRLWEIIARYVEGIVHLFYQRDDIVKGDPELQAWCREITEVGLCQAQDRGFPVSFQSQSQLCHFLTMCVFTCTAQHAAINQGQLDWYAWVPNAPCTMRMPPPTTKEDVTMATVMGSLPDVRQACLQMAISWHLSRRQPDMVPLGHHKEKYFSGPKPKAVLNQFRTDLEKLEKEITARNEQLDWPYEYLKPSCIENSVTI
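Purified human 12hLO (150 nM final) in 25 mM Hepes, 0.01% Triton X-100, pH 7.0 was preincubated 15 min at room temperature with compound. Then 40 uM arachidonic acid was added, 30 min. Hydroperoxide was read by Fe-XO absorbance ratio 573/405 nm.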
TDP1 cell noCPT = qHTS for Inhibitors of human tyrosyl-DNA phosphodiesterase 1 (TDP1): qHTS in cells in absence of CPT | Potency, µM (top dose mostly 46.2 µM), actives largely listed as inhibitors | 420,000 compounds, 15% hits | DT40 Tdp1-/- hTDP1 cells, no CPT, ATP luminescence, 48 h; note: nearly all actives have a fitted effect of over 55% in size
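Cells were dispensed at 400 per well, compounds added by pin tool, plates incubated ≥48 hr at 37 °C, then CellTiter-Glo added for 30 min at room temperature before luminescence reading. Line: DT40 Tdp1-/- complemented with hTDP1; camptothecin omitted.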
DT40 TDP1 CPT = qHTS for Inhibitors of human tyrosyl-DNA phosphodiesterase 1 (TDP1): qHTS in cells in presence of CPT | 420,000 compounds, 12% hits | Potency, µM (top dose mostly 46.2 µM), most hits filed as inhibitors | chicken DT40 Tdp1-/-;hTDP1 cells + 20 nM CPT, ATP luminescence, 48 h | AID 686979, 2013; note: nearly all actives have a fitted effect of over 55% in size
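Chicken DT40 Tdp1-/- cells stably complemented with human TDP1 were seeded at 400 cells/well in medium containing 20 nM camptothecin, exposed to pin-transferred compounds, and grown at 37 °C for at least 48 hr. Viability was read as ATP luminescence.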
IL1B secr inh = qHTS for Inhibitors of Inflammasome Signaling: IL-1-beta AlphaLISA Primary Screen | THP-1 LPS/ATP IL-1B secretion, AlphaLISA, 16 h; stronger effect = lower value | activity change, % at 57.5 µM | 360,000 compounds, 4.7% hits; in the data active = activity change below about -50%; inconclusive = mostly about -30% to -49%
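THP-1 cells pretreated 1 hr with compounds (up to 57.5 uM final), then stimulated with LPS (250 ng/mL final) plus ATP (1.25 mM final); secreted IL-1B measured by AlphaLISA after 16 hr, decreased signal indicating inhibition.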
Hits are given with their value; [ ] = remark or other dose. The sample as a whole holds a higher share of hits than the screen did. Unless noted, calls come from the whole dose curve; as a rule, active = well fitted curve in the direction sought with a large enough effect; inconclusive = small, poorly fitted or top-dose-only effect, or another doubt; inactive = no such curve, though single readings can be large; an effect the other way counts as inactive or inconclusive.

How did COc1ccc(C=C2OC(=O)C(C(C)=O)=C2O)cc1 do in these assays?
HT1080 IDH1KD tx: inactive; HT1080-NT tox: inactive; 12-LOX inh: 45µM; TDP1 cell noCPT: 16µM; DT40 TDP1 CPT: inconclusive; IL1B secr inh: inactive

Results for N=c1oc2ccccc2cc1C(=O)NC1CCCCCC1 ?
HT1080 IDH1KD tx: inactive; HT1080-NT tox: inactive; 12-LOX inh: inactive; TDP1 cell noCPT: inactive; DT40 TDP1 CPT: inactive; IL1B secr inh: inactive

How did COc1ccc(/C=C2\OC(=S)N(C)C2=O)cc1 do in these assays?
HT1080 IDH1KD tx: inactive[9.24 µM]; HT1080-NT tox: inactive; 12-LOX inh: inactive; TDP1 cell noCPT: inactive; DT40 TDP1 CPT: inactive; IL1B secr inh: inactive

What do the screens show for `CCOC(=O)c1cc(-c2ccc(F)cc2)n(CC(=O)NC2CCCCCC2)c1C`?
12-LOX inh: inactive; TDP1 cell noCPT: 15µM; DT40 TDP1 CPT: 16µM

How did COCCCNC(=O)C1CCN(S(=O)(=O)c2ccc3c(ccn3C)c2)CC1 do in these assays?
12-LOX inh: inactive

What do the screens show for `COc1cc(NS(=O)(=O)c2cc3c(cc2C)N(C)CCO3)cc(OC)c1OC`?
12-LOX inh: inactive; TDP1 cell noCPT: 15µM; DT40 TDP1 CPT: 21µM

Results for Cc1cc(C)c2nc(C)cc(Nc3ccc(C(=O)NCCO)cc3)c2c1 ?
HT1080 IDH1KD tx: inactive; HT1080-NT tox: inactive; 12-LOX inh: inconclusive; TDP1 cell noCPT: inconclusive; DT40 TDP1 CPT: inactive; IL1B secr inh: -90

How did COc1cc2nc(Cl)nc(NC3CCN(C)CC3)c2cc1OC do in these assays?
HT1080 IDH1KD tx: inactive; HT1080-NT tox: inactive; TDP1 cell noCPT: inconclusive; DT40 TDP1 CPT: 11µM

What do the screens show for `Cc1ccc(-c2nc(CS(=O)(=O)Cc3cccc(F)c3)co2)cc1`?
12-LOX inh: inactive

How did Cc1noc2ncnc(N3CCN(c4ccc(F)cc4)CC3)c12 do in these assays?
HT1080 IDH1KD tx: inactive; HT1080-NT tox: inactive; 12-LOX inh: inactive; TDP1 cell noCPT: 18µM; DT40 TDP1 CPT: inconclusive; IL1B secr inh: inactive

Results for N#C/C(=C\c1ccco1)C(=O)NCc1ccccc1 ?
HT1080 IDH1KD tx: inactive; HT1080-NT tox: inactive; TDP1 cell noCPT: inactive; DT40 TDP1 CPT: inactive; IL1B secr inh: inactive

Results for Cc1cnc(CC2CCCN(C(=O)NCC(C)C)C2)n1Cc1ccc(F)cc1 (stereo not drawn) ?
12-LOX inh: inactive

How did Nc1nccnc1C(=O)NCc1ccccc1Cn1cccn1 do in these assays?
12-LOX inh: inactive

Results for O=C(CSc1nc2ccccc2o1)Nc1cc(C(F)(F)F)ccc1N1CCOCC1 ?
HT1080 IDH1KD tx: inconclusive; HT1080-NT tox: inactive; 12-LOX inh: inactive; TDP1 cell noCPT: inconclusive; DT40 TDP1 CPT: inconclusive; IL1B secr inh: -50

Results for CCOc1ccc2nc(NC(=O)c3ccc(OCC4CCCO4)cc3)sc2c1 (stereo not drawn) ?
HT1080 IDH1KD tx: inconclusive; HT1080-NT tox: inconclusive; 12-LOX inh: inactive; TDP1 cell noCPT: 5.8µM; DT40 TDP1 CPT: 4.1µM; IL1B secr inh: inactive

What do the screens show for `COc1ccc2c(c1)[C@@H](NC(=O)OCc1ccccc1)[C@H](C)[C@@H](c1ccccc1)N2C(=O)NC(C)C`?
12-LOX inh: inactive

How did CC(=O)c1cn(CCOc2ccccc2C)c2ccccc12 do in these assays?
HT1080 IDH1KD tx: inactive; HT1080-NT tox: inconclusive; 12-LOX inh: inactive; TDP1 cell noCPT: 5.8µM; DT40 TDP1 CPT: 8.2µM; IL1B secr inh: inactive

How did O=C(Nc1nc(-c2ccccn2)cs1)c1cccc(-n2cnnn2)c1 do in these assays?
HT1080 IDH1KD tx: inconclusive; HT1080-NT tox: inconclusive; 12-LOX inh: inactive; TDP1 cell noCPT: 4.6µM; DT40 TDP1 CPT: 5.2µM; IL1B secr inh: inactive

Results for Cc1cccc(NC(=O)CCNS(=O)(=O)c2ccc3c(c2)CCN3C(=O)C2CC2)c1 ?
12-LOX inh: inactive; TDP1 cell noCPT: 20.6µM; DT40 TDP1 CPT: 18.4µM

Results for COc1ccc(CNC(=O)Nc2nc(C(N)Cc3ccc(F)cc3)cs2)cc1 (stereo not drawn) ?
HT1080 IDH1KD tx: 13µM; HT1080-NT tox: inconclusive; 12-LOX inh: inactive; TDP1 cell noCPT: 16.4µM; DT40 TDP1 CPT: inconclusive; IL1B secr inh: inconclusive

Results for Cn1c(NCc2cccnc2)nc2cc(-c3ccc(C(=O)N4CCOCC4)cc3)sc2c1=O ?
HT1080 IDH1KD tx: inactive; HT1080-NT tox: inactive; 12-LOX inh: inactive; TDP1 cell noCPT: inconclusive; DT40 TDP1 CPT: inconclusive; IL1B secr inh: inactive

How did OC(c1ccc(F)cc1)c1nc(/C=C/c2ccccc2)cs1 (stereo not drawn) do in these assays?
HT1080 IDH1KD tx: inconclusive; HT1080-NT tox: inconclusive; 12-LOX inh: inactive; TDP1 cell noCPT: inactive; DT40 TDP1 CPT: inconclusive; IL1B secr inh: inactive

Results for C=CCOc1cccc(/C=N/NC(=O)C(=O)NCCCOC)c1 ?
12-LOX inh: inactive

Results for C[C@]12c3[nH]c4cc(-c5ccco5)ccc4c3CCN1C(=O)[C@@H](CC(=O)NCC13CC4CC(CC(C4)C1)C3)C[C@@H]2C(=O)N1CCCCC1 ?
HT1080 IDH1KD tx: inconclusive; HT1080-NT tox: inactive; 12-LOX inh: inactive; TDP1 cell noCPT: 6.5µM; DT40 TDP1 CPT: 5.2µM; IL1B secr inh: inconclusive

What do the screens show for `COc1cc(-c2cnc3c(NC(C)=O)cc(-c4ccccc4CN(C)C)cn23)cc(OC)c1OC`?
HT1080 IDH1KD tx: inconclusive; HT1080-NT tox: inconclusive; 12-LOX inh: inactive; TDP1 cell noCPT: 18µM; DT40 TDP1 CPT: 23µM; IL1B secr inh: inactive

Results for O=C(NC[C@H]1Cn2c(-c3ccc(Cl)cc3)cnc2CO1)C1CCCC1 ?
12-LOX inh: inactive

What do the screens show for `CCn1c(=O)n(CC)c2cc(S(=O)(=O)c3ccccc3)c(NC(=O)c3c(F)cccc3F)cc21`?
12-LOX inh: inactive
